PrP 5UTR inh: suppresses PrP 5' UTR mRNA reporter expression | cell-based PrP 5' UTR mRNA reporter, plate reader | inhibition, % (no concentration beside the values) | 340,000 compounds, 0.35% hits | AID 488862; in the data active = inhibition above about 52%; also: 0 = median of the neutral control wells
BJeLR lethal: BJeLR cell viability loss. AID 1554. 300,000 compounds, 0.17% hits. BJeLR (HRASV12) viability, CellTiter-Glo ATP luminescence, 48 h. inhibition, % (test concentration not listed); in the data active = inhibition above about 50%
PrPC TRFRET: inhibitors of human cell surface prion protein PrPC. inhibition, % at 13.8 µM. AID 720596. 370,000 compounds, 0.43% hits. P04156. TR-FRET read-out; in the data active = inhibition above about 24%; also: 0% = median of the test wells and 100% = reference compound wells
SSB-PriA inh: inhibitors of Klebsiella pneumoniae PriA binding to SSB C-terminal tail; AlphaScreen SSBct-PriA binding, biotinylated peptide; inhibition, % at 33 µM; 430,000 compounds, 0.6% hits; AID 1272365; in the data active = inhibition mostly above about 37%, no sharp cut-off; inactive = mostly below about 20%;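 also: plate controls were negative control peptide for no effect and reference peptide for full effect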
PfHsp40 rescue: rescue of PfHsp40-mediated yeast toxicity; AID 504582; growth rescue, % at 12.5 µM; S. cerevisiae expressing PfHsp40, growth rescue, ATP luminescence; 340,000 compounds, 0.68% hits; in the data active = growth rescue above about 28%, passing the limit was not always enough;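 also: yeast W303a lacking pdr1 and pdr3 grown in galactose medium; growth measured after three days at 30 °C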
RecA intein inh: Mtb RecA intein splicing inhibition | P9WHJ3 | AID 2221 | 290,000 compounds, 0.75% hits | cell-free RecA intein splicing, fluorescence | inhibition, % (concentration not given with the values); in the data active = inhibition above about 30%;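 also: 0% = vehicle wells and 100% = reference inhibitor control wells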
Active calls of the source: *; · = no result given; ! = a repeat was not active. Most compounds without a hit are left out; they make up all but 1.9% or so of the library.

SMILES	PrP 5UTR inh	BJeLR lethal	PrPC TRFRET	SSB-PriA inh	PfHsp40 rescue	RecA intein inh
COC(=O)C/C(=N\Nc1nc2sc(C)c(C)c2c(=O)[nH]1)C(=O)OC	·	·	·	4	·	·
CCS(=O)(=O)c1nc2ccccc2n1Cc1cccc(C(F)(F)F)c1	·	·	·	-30	·	·
O=C(/C=C/c1cccs1)Nc1scc(-c2ccccc2)c1C(=O)O	-34	15	-2	6	17	47*
CCOC(=O)c1c(C)oc2c1C(=O)c1ccccc1C2=O	-89	·	5	23	2	59*
COc1ccc(C(=O)Nc2c(O)ccc3ccccc23)cc1OC	-3	1	-4	-5	1	1
COc1ccc(N2C(=O)C(Cl)=C(N3CCCC(C)C3)C2=O)cc1 (stereo not drawn)	-8	3	-6	16	4	12
COc1ccc(S(=O)(=O)N2CCOCC2)cc1NC(=O)CSc1ccccc1	-8	-14	8	-8	1	1
CCN(C(=O)c1cc2cc(OC)ccc2oc1=O)c1cccc(C)c1	-23	-1	-8	-8	0	-2
Cc1cc(NN=Cc2ccc(O)cc2)c2cccc(C)c2n1	·	·	·	16	·	·
Nc1ccc(Nc2ccccc2)c(S(=O)(=O)O)c1	·	22	1	15	41*	2
CCOc1ccc(NC(=O)CCNC(=O)N2C[C@H]3C[C@H](C2)c2cccc(=O)n2C3)cc1	·	·	·	-3	·	·
O=C(NCc1nnnn1C1CCCCC1)c1cc2ccccc2o1	·	·	·	-6	·	·
CCOC(=O)C1=NN(c2ccccc2)C(=O)C1	-67	-6	-3	1	113*	-12
Cc1ccc(S(=O)(=O)N2CCOC23CCN(C(=O)c2cc(Cl)ccc2Cl)CC3)cc1	-13	3	5	10	91*	13
COCC(=O)N1CCCc2ccc(NC(=O)c3cc(Br)cs3)cc21	·	·	·	0	·	·
CCOC(=O)c1ccc(-c2ccc(C3Nc4ccccc4C(=O)N3O)o2)cc1 (stereo not drawn)	-54	5	5	11	364*	-10
CCCS(=O)(=O)c1nnnn1-c1cccc(OC)c1	10	3	·	-3	408*	91*
Cc1cc(C)n(-c2ccc(Nc3ccc(NC(=O)Nc4ccccc4F)cc3)nn2)n1	·	·	·	6	·	·
N#Cc1nc(COc2ccc(Cl)cc2)oc1N1CCCCCC1	-14	·	12	52*	6	·
CCCCNC(=O)CC(C(=O)N1CCc2ccccc21)n1ccnc1 (stereo not drawn)	9	-8	-3	-9	-1	-1
CCN1C(=O)NC2(CCN(S(=O)(=O)c3c(C)noc3C)CC2)C1=O	·	·	·	-3	·	·
NC[C@H](Cc1ccccc1)NCCCCC1CCCCC1	-25	·	-1	-1	-1	·
Nc1ccc(Br)nc1Cl	·	·	·	2	·	·
COC(=O)C1=CC(C(=O)c2cccs2)=NN(c2ccc(OC)cc2)C1C(=O)OC (stereo not drawn)	-11	0	3	39*	2	15
Cc1ccc(S(=O)(=O)NCC2(CO)CC2)cc1C	·	·	·	-8	·	·
SMILES	PrP 5UTR inh	BJeLR lethal	PrPC TRFRET	SSB-PriA inh	PfHsp40 rescue	RecA intein inh
O=C(CN1C(=O)CC(c2ccccc2)=Nc2ccccc21)NCc1ccccc1	-17	-1	-4	0	119*	1
Cc1ccc(C)c(S(=O)(=O)N=C2C=C(Cl)C(=O)c3ccccc32)c1	·	·	·	59	·	·
CC(C)Oc1ccccc1C1CC(=O)Nc2cc3c(cc21)OCCO3 (stereo not drawn)	61*	64*	14	18	0	2
O=[N+]([O-])c1ccccc1N/N=C\c1ccccc1Cl	-129	72*	0	·	-1	0
N#Cc1nc(Cc2ccccc2)oc1N1CCC(Cc2ccccc2)CC1	-20	-4	-11	50*	0	7
COc1cc2c(cc1OC)CN(C(=O)c1ccc(N3CCCC3)nn1)CC2	·	·	·	2	·	·
CNC(=S)NNC(=O)c1ccccn1	·	·	·	152*	·	·
CCCCCCCCN1[C@@H](CC(=O)OCC)c2ccc(C(F)(F)F)cc2S1(=O)=O	-23	-10	7	-19	38*	0
CCc1ccc(C(=O)/C=C/c2ccc([N+](=O)[O-])o2)cc1	-6	59*	4	9	120*	5
O=C(CNC(=O)c1ccccc1)OCc1cccc(Br)c1	-17	0	-2	-8	2	1
O=C(C1CCN(C2CC(=O)N(c3cccc(Cl)c3)C2=O)CC1)N1CCCC1 (stereo not drawn)	-14	-7	-7	-21	468*	16
COc1ccc(NC(=O)CSc2nccn2-c2cccc(C(=O)NCc3ccco3)c2)c(OC)c1	·	·	·	16	·	·
